Test system: Vero E6 infected with SARS-CoV-2
Experiment: inhibition of SARS-CoV-2 cytopathic effect; higher = more antiviral protection, active = above 15
Conditions: 48 h

Measured: inhibition of SARS-CoV-2 cytopathic effect

Cc1ccc(Sc2cncc3sc(C(N)=O)cc23)cc1
inactive: 1 nM -1.26% | 8.33 nM -2.96% | 100 nM -2.49% | 833.33 nM -2.02% | 10000 nM 4.33%

C#C[C@]1(O)CC[C@H]2[C@@H]3CCC4=CC(=O)CC[C@@H]4[C@H]3C(=C)C[C@@]21CC [etonogestrel]
inactive: 1 nM -0.26% | 8.33 nM -1.3% | 100 nM -4.31% | 833.33 nM -3.15% | 10000 nM -3.98%

COc1ccc(OC)c(CN(C(C)=O)c2cc(F)ccc2Oc2ccccc2)c1
inactive: 1 nM 1.17% | 8.33 nM -0.16% | 100 nM 4.26% | 833.33 nM 3.55% | 10000 nM 2.47%

COc1ccc(-c2ccc3c(N4CCOCC4)nc(N4C[C@@H](C)O[C@@H](C)C4)nc3n2)cc1CO
inactive: 1 nM 1.75% | 8.33 nM 0.2% | 100 nM 2.09% | 833.33 nM 0.86% | 10000 nM -2.33%

O=C(Nc1ccccc1)N1CCN(c2nc(-c3ccccc3)ns2)CC1
inactive: 1 nM 1.74% | 8.33 nM 1.97% | 100 nM 2.17% | 833.33 nM 0.01% | 10000 nM -2.23%

CC(C)OC(=O)N1CCC(Oc2ncnc3c2cnn3-c2ccc(S(C)(=O)=O)cc2F)CC1
inactive: 1 nM -4.65% | 8.33 nM -1.23% | 100 nM 2.78% | 833.33 nM -0.97% | 10000 nM -1.25%

NCC(=O)Nc1ccc(-n2nc(C(F)(F)F)cc2-c2ccc3c(ccc4ccccc43)c2)cc1
inactive: 1 nM -0.05% | 8.33 nM 2.22% | 100 nM 2.09% | 833.33 nM -1.2% | 10000 nM -3.56%

C=C(C)[C@@H]1CC=C(CO)CC1 [perillyl-alcohol]
inactive: 1 nM 2.64% | 8.33 nM -3.02% | 100 nM 2.99% | 833.33 nM 2.39% | 10000 nM -1.2%

COc1cc2c(cc1O)CC[C@@H]1[C@@H]2CC[C@]2(C)[C@@H](O)CC[C@@H]12 [2-methoxyestradiol]
inactive: 1 nM -3.17% | 8.33 nM 0.66% | 100 nM -1.13% | 833.33 nM -1.83% | 10000 nM -4.59%

Cc1[nH]c(/C=C2\C(=O)Nc3ccc(S(=O)(=O)Cc4c(Cl)cccc4Cl)cc32)c(C)c1C(=O)N1CCC[C@@H]1CN1CCCC1
inactive: 1 nM -0.63% | 8.33 nM -2.66% | 100 nM -1.94% | 833.33 nM 1.33%
active: 10000 nM 50.2%

CC1(c2ccccc2)OC(C(=O)O)=CC1=O (stereo not given) [acifran]
inactive: 1 nM 0.88% | 8.33 nM 4.17% | 100 nM 2.12% | 833.33 nM -3.24% | 10000 nM 2.64%

CC(C)CCNC(=O)[C@H](CC(C)C)NC(=O)[C@H]1O[C@@H]1C(=O)O [loxistatin-acid]
inactive: 1 nM -1.03% | 8.33 nM -1.05% | 100 nM -0.89% | 833.33 nM 0.62% | 10000 nM 2.74%

C[C@H](Nc1cc(-c2cnn(C)c2)cc(Nc2cnccn2)n1)c1ccc(F)cc1
inactive: 1 nM 1.93% | 8.33 nM 1.68% | 100 nM 2.86% | 833.33 nM -4.39% | 10000 nM -8.8%

CCOC(=O)c1ccc(OCCC2CCN(c3ccc(C)nn3)CC2)cc1 [pirodavir]
inactive: 1 nM 2.32% | 8.33 nM 1.72% | 100 nM 0.34% | 833.33 nM 1.49% | 10000 nM -2.18%

CC1(C)S[C@@H]2[C@H](NC(=O)Cc3ccccc3)C(=O)N2[C@H]1C(=O)O [benzylpenicillin]
inactive: 1 nM -3.59% | 8.33 nM -1.58% | 100 nM -1.25% | 833.33 nM -1% | 10000 nM -2.39%

CC(=O)O[C@]1(C(C)=O)CC[C@H]2[C@@H]3C=C(C)C4=CC(=O)CC[C@@H]4[C@H]3CC[C@@]21C [nomegestrol-acetate]
inactive: 1 nM -1.8% | 8.33 nM -1.93% | 100 nM 0.03% | 833.33 nM 1.28% | 10000 nM -2.55%

CN(C)CCOC(C)(c1ccccc1)c1ccccn1 (stereo not given) [doxylamine]
inactive: 1 nM -1.38% | 8.33 nM -0.13% | 100 nM -1.73% | 833.33 nM 1.53% | 10000 nM 1.43%

c1cn2cc(-c3ccc4cn[nH]c4c3)nc(Nc3ccc(N4CCOCC4)cc3)c2n1
inactive: 1 nM -4.37% | 8.33 nM -3.35% | 100 nM -4.69% | 833.33 nM 0.03% | 10000 nM -4.57%

O=C(O[C@@H]1Cc2c(O)cc(O)cc2O[C@@H]1c1ccc(O)c(O)c1)c1cc(O)c(O)c(O)c1 [epicatechin-gallate-(-)]
inactive: 1 nM -1.08% | 8.33 nM 3.11% | 100 nM 5.77% | 833.33 nM 3.37% | 10000 nM -0.51%

O=C(O)[C@@H](S)[C@@H](S)C(=O)O [dimercaptosuccinic-acid]
inactive: 1 nM 0.73% | 8.33 nM -1.78% | 100 nM -1.78% | 833.33 nM -1.02% | 10000 nM -2.75%

CCc1cc(/C(C)=N/OCc2ccc(C3CCCCC3)c(C(F)(F)F)c2)ccc1CN1CC(C(=O)O)C1 [siponimod]
inactive: 1 nM -0.21% | 8.33 nM -1.67% | 100 nM -0.01% | 833.33 nM -0.18% | 10000 nM 1.37%

CC(=O)[C@@]12O[C@](C)(c3ccccc3)O[C@@H]1C[C@H]1[C@@H]3CCC4=CC(=O)CC[C@]4(C)[C@H]3CC[C@@]12C [algestone-acetophenide]
inactive: 1 nM 0.43% | 8.33 nM 0.88% | 100 nM 1.95% | 833.33 nM 2.43% | 10000 nM 2.91%

CN1C2CCCC1CC(NC(=O)c1nn(C)c3ccccc13)C2 (stereo not given) [granisetron]
inactive: 1 nM 3.53% | 8.33 nM 4.21% | 100 nM -1.14% | 833.33 nM -2.63% | 10000 nM -4.21%

O=C(NOCC(O)CO)c1cc(Br)c(F)c(F)c1Nc1ccc(I)cc1F (stereo not given)
inactive: 1 nM -0.27% | 8.33 nM -0.08% | 100 nM -8.55% | 833.33 nM -10% | 10000 nM -12.5%

CC(=O)SCCC(=O)N1[C@H](C)CCC[C@@H]1C(=O)O [methiopril]
inactive: 1 nM -1.78% | 8.33 nM -1.6% | 100 nM 3.1% | 833.33 nM 0.4% | 10000 nM 1.04%

Cc1cc(C)nc(NS(=O)(=O)c2ccc(NC(=S)NC(=O)COc3ccc(Br)cc3Cl)cc2)n1
inactive: 1 nM -1.5% | 8.33 nM -0.46% | 100 nM -0.98% | 833.33 nM -2.23% | 10000 nM 0.9%

NC(CO)(CO)CO [trometamol]
inactive: 1 nM -0.18% | 8.33 nM -2.53% | 100 nM -0.26% | 833.33 nM 2.08% | 10000 nM 4.11%

CC(C)c1onc(-c2c(Cl)cccc2Cl)c1COc1ccc(/C=C/c2cccc(C(=O)O)c2)c(Cl)c1
inactive: 1 nM 0.86% | 8.33 nM 0.15% | 100 nM -0.17% | 833.33 nM 0.5% | 10000 nM 0.01%

CCc1nc(C(N)=O)c(Nc2ccc(N3CCC(N4CCN(C)CC4)CC3)c(OC)c2)nc1NC1CCOCC1 [gilteritinib]
inactive: 1 nM 0.28% | 8.33 nM 0.02% | 100 nM -2.49% | 833.33 nM -0.11% | 10000 nM 10.3%

O=C(O)CNC(=O)c1c(O)c2ccccc2n(Cc2ccccc2)c1=O
inactive: 1 nM -0.58% | 8.33 nM -1.09% | 100 nM 0.41% | 833.33 nM -0.62% | 10000 nM -1.13%

Cc1ccc(NC(=O)Nc2cc(C(F)(F)F)ccc2F)cc1Nc1ccc2c(c1)NC(=O)/C2=C\c1ccc[nH]1
inactive: 1 nM 5.12% | 8.33 nM 5.28% | 100 nM 5.34% | 833.33 nM 7.91% | 10000 nM 4.87%

CC(C)[C@H](NS(=O)(=O)c1ccc(-c2ccc(Br)cc2)cc1)C(=O)O
inactive: 1 nM 0.82% | 8.33 nM 0.67% | 100 nM -0.06% | 833.33 nM 0.69% | 10000 nM 1.89%

c1cc2c(c(N3CCNCC3)c1)OCCO2 [eltoprazine]
inactive: 1 nM 3.51% | 8.33 nM 2.36% | 100 nM 2.47% | 833.33 nM -1.11% | 10000 nM -4.55%

N#Cc1c(-c2ccccc2)cc(-c2cc(Br)ccc2O)[nH]c1=O
inactive: 1 nM 0.98% | 8.33 nM 2.69% | 100 nM 3% | 833.33 nM 2.87% | 10000 nM 3.55%

CCCOC(=O)c1ccccc1 [propyl-benzoate]
inactive: 1 nM 2.41% | 8.33 nM 0.41% | 100 nM -0.99% | 833.33 nM 0.39% | 10000 nM 2.1%

NC(=O)c1[nH]cnc1O
inactive: 1 nM 0.65% | 8.33 nM 1.77% | 100 nM 0.2% | 833.33 nM -1.72% | 10000 nM 3.24%

N=C(N)NCCC[C@@H](N)C(=O)N[C@@H](CCCNC(=N)N)C(=O)N1CCC[C@H]1C(=O)N1C[C@H](O)C[C@H]1C(=O)NCC(=O)N[C@@H](Cc1cccs1)C(=O)N[C@@H](CO)C(=O)N1Cc2ccccc2C[C@@H]1C(=O)N1[C@H](C(=O)N[C@@H](CCCNC(=N)N)C(=O)O)C[C@@H]2CCCC[C@@H]21 [icatibant-acetate]
inactive: 1 nM -2.62% | 8.33 nM -4.61% | 100 nM -4.27% | 833.33 nM 2.14% | 10000 nM 1.26%

C[C@H](NC(=O)c1sccc1OCc1ccc(Cl)cc1)c1ccccc1
inactive: 1 nM -2.57% | 8.33 nM -2.87% | 100 nM -1.08% | 833.33 nM -1.14% | 10000 nM -0.53%

O=S(=O)(NCC1CC1)c1ccc(Nc2nccc(N3CCCc4cc(O)ccc43)n2)cc1 [pyrintegrin]
active: 10000 nM 36%
inactive: 1 nM 2.46% | 8.33 nM 5.45% | 100 nM 4.41% | 833.33 nM 14.1%

— the supplement of paper PMC13380429
